The source made the active and inactive calls. The calls were made as follows: active = hit-call score of the fitted dose curve at least 0.9, where 1 is the maximum; inactive = score below 0.9.
Key:
Conditions in all cases: mRNA level, 48 h; actives raise or lower the signal
[1] = read-out: Bcl-2 (BID) gene, BID (gene 637); assay: LTEA_HepaRG_BID: Life Technologies and Expression Analysis (LTEA) Assay for Bcl-2 (BID) gene using HepaRG (AID 2283476)
Procedure, shortened: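 HepaRG, 48 h exposure, 8-pt half-log series, top 100 uM, 0.5% DMSO vehicle, duplicates. Readout: BID mRNA by TaqMan qRT-PCR; housekeeping-normalized; bidirectional curve fit vs DMSO baseline.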

Caspase-3 (Homo sapiens) = Caspase-3 (Homo sapiens) (UniProt P42574); assay: LTEA_HepaRG_CASP3: Life Technologies and Expression Analysis (LTEA) Assay for cysteine-aspartic acid protease (CASP3) using HepaRG (AID 2283477)
Chain of Caspase-3 (Homo sapiens) (P42574 whole entry, looked up): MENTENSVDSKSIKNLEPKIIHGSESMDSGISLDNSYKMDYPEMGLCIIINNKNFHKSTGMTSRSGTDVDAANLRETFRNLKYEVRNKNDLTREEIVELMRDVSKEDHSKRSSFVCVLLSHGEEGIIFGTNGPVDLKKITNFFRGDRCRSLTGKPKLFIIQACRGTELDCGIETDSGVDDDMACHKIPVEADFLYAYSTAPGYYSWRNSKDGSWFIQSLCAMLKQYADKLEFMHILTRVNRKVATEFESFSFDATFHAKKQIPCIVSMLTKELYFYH
Procedure, shortened: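 HepaRG, 48 h exposure, 8 conc. (top 100 uM, half-log steps, duplicate), 0.5% DMSO vehicle; qRT-PCR of CASP3 transcript, housekeeping-normalised (ACTB/GAPDH/POLR2A); bidirectional curve fit vs DMSO baseline.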

[2] = read-out: Cytochrome P450 (CYP24A1), CYP24A1 (gene 1591); assay: LTEA_HepaRG_CYP24A1: Life Technologies and Expression Analysis (LTEA) Assay for Cytochrome P450 (CYP24A1) using HepaRG (AID 2283478)
Procedure, shortened: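 qRT-PCR read-out: CYP24A1 transcript levels normalized to three housekeeping genes, bidirectional curve fits against 0.5% DMSO baseline. Human HepaRG cells treated 48 h with chemicals at eight concentrations from 100 uM in half-log steps.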

[3] = read-out: Cytochrome P450 (CYP1A2), CYP1A2 (gene 1544); assay: LTEA_HepaRG_CYP1A2: Life Technologies and Expression Analysis (LTEA) Assay for Cytochrome P450 (CYP1A2) using HepaRG (AID 2283479)
Procedure, shortened: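 HepaRG, 48 h exposure, top 100 uM, half-log 8-pt, 0.5% DMSO vehicle, duplicates. Readout: TaqMan qRT-PCR of CYP1A2 mRNA, housekeeping-normalized (ACTB/GAPDH/POLR2A). Gain/loss fit relative to DMSO baseline.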

[4] = read-out: cysteine-aspartic acid protease (CASP8), CASP8 (gene 841); assay: LTEA_HepaRG_CASP8: Life Technologies and Expression Analysis (LTEA) Assay for cysteine-aspartic acid protease (CASP8) using HepaRG (AID 2283480)
Procedure, shortened: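 qRT-PCR readout of CASP8 mRNA, normalized to three housekeeping genes, after 48 h chemical exposure of HepaRG cells; 8-point half-log series, top 100 uM, 0.5% DMSO vehicle. Bidirectional curve fitting against DMSO baseline.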

[5] = read-out: Cytochrome P450 (CYP2B6), CYP2B6 (gene 1555); assay: LTEA_HepaRG_CYP2B6: Life Technologies and Expression Analysis (LTEA) Assay for Cytochrome P450 (CYP2B6) using HepaRG (AID 2283481)
Procedure, shortened: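 Read-out is CYP2B6 mRNA by TaqMan qRT-PCR, normalized to three housekeeping genes and fitted bidirectionally against 0.5% DMSO baseline. Human HepaRG cells received test chemicals for 48 h, top concentration 100 uM, half-log dilutions.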

[6] = read-out: Cytochrome P450 2C19 (Homo sapiens) (UniProt P33261); assay: LTEA_HepaRG_CYP2C19: Life Technologies and Expression Analysis (LTEA) Assay for CYP2C19 using HepaRG (AID 2283482)
Procedure, shortened: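 HepaRG, 48 h chemical exposure, 8-pt half-log series from 100 uM in 0.5% DMSO, duplicates. Readout: CYP2C19 mRNA by TaqMan qRT-PCR, housekeeping-normalized. Bidirectional fit vs DMSO baseline; phenobarbital 1mM as induction control.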

CYP2C8 (gene 1558) = assay: LTEA_HepaRG_CYP2C8: Life Technologies and Expression Analysis (LTEA) Assay for CYP2C8 using HepaRG (AID 2283483)
Procedure, shortened: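 HepaRG (human liver line), 48 h chemical exposure, 8-pt half-log series from 100 uM, 0.5% DMSO vehicle. Readout: CYP2C8 transcript by qRT-PCR, housekeeping-normalized. Bidirectional fit vs DMSO baseline.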

CYP2C9 (gene 1559) = assay: LTEA_HepaRG_CYP2C9: Life Technologies and Expression Analysis (LTEA) Assay for CYP2C9 using HepaRG (AID 2283484)
Procedure, shortened: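 HepaRG, 48 h dosing, 8-pt half-log series, top 100 uM, 0.5% DMSO vehicle. Read-out: CYP2C9 transcript by TaqMan qRT-PCR, housekeeping-normalized (ACTB/GAPDH/POLR2A). Gain or loss fitted vs DMSO baseline.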

CYP2E1 (gene 1571) = assay: LTEA_HepaRG_CYP2E1: Life Technologies and Expression Analysis (LTEA) Assay for CYP2E1 using HepaRG (AID 2283485)
Procedure, shortened: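 CYP2E1 transcript was measured by TaqMan qRT-PCR in human HepaRG cultures after 48 h chemical exposure (top 100 uM, half-log steps, 0.5% DMSO vehicle). Housekeeping-gene normalization; gain or loss fitted relative to DMSO baseline.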

Measured: AC50

Chain of Cytochrome P450 2C19 (Homo sapiens) (P33261 whole entry, looked up): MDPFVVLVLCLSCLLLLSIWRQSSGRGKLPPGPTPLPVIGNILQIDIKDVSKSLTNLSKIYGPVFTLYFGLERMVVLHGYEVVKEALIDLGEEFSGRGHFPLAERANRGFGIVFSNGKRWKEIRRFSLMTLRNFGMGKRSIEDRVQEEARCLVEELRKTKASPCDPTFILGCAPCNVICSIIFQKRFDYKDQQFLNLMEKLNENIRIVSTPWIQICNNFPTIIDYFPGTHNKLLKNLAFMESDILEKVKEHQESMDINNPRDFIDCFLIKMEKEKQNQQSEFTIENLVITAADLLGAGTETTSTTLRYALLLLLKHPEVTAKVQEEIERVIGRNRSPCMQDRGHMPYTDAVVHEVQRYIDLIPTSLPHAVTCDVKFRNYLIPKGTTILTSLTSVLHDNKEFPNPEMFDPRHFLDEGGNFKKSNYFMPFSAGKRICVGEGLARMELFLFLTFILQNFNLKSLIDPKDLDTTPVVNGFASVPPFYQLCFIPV

C1CNCCN1
inactive: all assays above

Nc1ccc(C(=O)O)cc1
active: [3] 50 µM
inactive: all other assays above

Cc1ccc([N+](=O)[O-])cc1N
active: [3] 26.8 µM | [5] 18.4 µM | CYP2E1 (gene 1571) 32.4 µM
inactive: all other assays above
